Test results published in PubChem BioAssay.
Calls of active or inactive are those of the source.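 Rule for the calls, unless noted: active = visual image review flags a hit and inhibition of aggregation exceeds 20%; inconclusive = visual hit but inhibition at or below 20%; inactive = no hit on visual image review.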

Assays:
[1] = inhibitors of TNFa-induced NFkB p65 translocation, primary screen, imaging, HUVEC, MLSMR starter and 10KST1 sets (AID 438;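 active = inhibition above 20% together with a positive visual image hit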;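 note: compound added about 3h40 before a 20 min TNFalpha stimulation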;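 for inhibition: signal is the nuclear over cytoplasmic p65 intensity ratio per well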); details: HUVEC TNFa-induced p65 nuclear translocation; cell count: measured here: nuclei count (cytotoxicity indicator), at 2.08 µM; inhibition: at 2 µM, stronger effect = higher value, 0% TNFa-plus-vehicle, 100% no-TNFa wells
[2] = reduction of polyQ htt aggregates in cells – imaging, exon1htt(103Q)mCFP cells, high-content imaging, primary screen (AID 483); details: exon1htt(103Q)mCFP cell line, aggregate imaging, at 2 µM; inhibition of aggregation: stronger effect = higher value; nuclei count: measured here: cell count, toxicity;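 note: compound exposure lasted 3 days before fixation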;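 for nuclei count: percent of the per-plate median nuclei count of sample wells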
[3] = endothelial E-selectin expression blockers – imaging, HUVEC, immunofluorescence, MLSMR starter and 10KST1 sets, primary screen (AID 487;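 active = visually confirmed hit in the image check and inhibition above 20%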;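 for inhibition: signal is fraction of cell area covered by stained E-selectin grains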;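 for nuclei count: 100% = median nuclei count of all wells on the same plate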); details: HUVEC TNFalpha-induced E-selectin immunofluorescence imaging, at 2 µM; inhibition: stronger effect = higher value; nuclei count: measured here: cell number, toxicity
[4] = Primary imaging screen for DUSP6 inhibitors that restore phospho-Erk in transfected HeLa cells, chemical complementation (AID 609;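 active = compounds giving at least 50% inhibition in the cell-based MKP-3 phosphatase rescue imaging test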;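 for inhibition: phospho-Erk level distribution per well compared with pooled transfected vehicle control wells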); details: HeLa MKP-3 transfected, phospho-Erk imaging KS statistic, at 10 µM, cells stimulated with TPA for 15 min
[5] = target: Dual specificity protein phosphatase 6 (Homo sapiens) (UniProt Q16828); test: as above; details: HeLa MKP-3 transfected, phospho-Erk imaging KS statistic; at 10 µM; stronger effect = higher value; cells stimulated with TPA for 15 min
Dual specificity protein phosphatase 6 (Homo sapiens), sequence (Q16828 whole entry, looked up): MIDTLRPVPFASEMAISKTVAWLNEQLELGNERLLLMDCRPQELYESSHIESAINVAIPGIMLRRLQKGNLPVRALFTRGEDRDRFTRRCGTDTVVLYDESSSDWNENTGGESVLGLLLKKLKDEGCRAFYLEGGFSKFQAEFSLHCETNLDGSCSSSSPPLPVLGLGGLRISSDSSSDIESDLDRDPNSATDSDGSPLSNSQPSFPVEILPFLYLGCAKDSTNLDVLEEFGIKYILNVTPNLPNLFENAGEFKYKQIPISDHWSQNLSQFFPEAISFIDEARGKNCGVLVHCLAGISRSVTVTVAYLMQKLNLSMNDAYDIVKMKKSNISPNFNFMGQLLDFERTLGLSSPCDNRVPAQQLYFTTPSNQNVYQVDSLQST

[6] = target: Voltage-gated potassium channel subunit beta-2 (Rattus norvegicus) (UniProt P62483); test: inhibitors of rat Kvbeta2 reductase activity – biochemical, NADPH fluorescence, primary screen (AID 622;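 active = fluorescence slope higher than the sample average by over 3 SD, cut at about -0.22 in these data, passing the limit was not always enough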;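 note: slope of raw intensity against log time taken from 70 to 1610 s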); details: recombinant KvBeta, 4-cyanobenzaldehyde reduction, at 10 µM, stronger effect = higher value
Voltage-gated potassium channel subunit beta-2 (Rattus norvegicus), sequence (P62483 whole entry, looked up): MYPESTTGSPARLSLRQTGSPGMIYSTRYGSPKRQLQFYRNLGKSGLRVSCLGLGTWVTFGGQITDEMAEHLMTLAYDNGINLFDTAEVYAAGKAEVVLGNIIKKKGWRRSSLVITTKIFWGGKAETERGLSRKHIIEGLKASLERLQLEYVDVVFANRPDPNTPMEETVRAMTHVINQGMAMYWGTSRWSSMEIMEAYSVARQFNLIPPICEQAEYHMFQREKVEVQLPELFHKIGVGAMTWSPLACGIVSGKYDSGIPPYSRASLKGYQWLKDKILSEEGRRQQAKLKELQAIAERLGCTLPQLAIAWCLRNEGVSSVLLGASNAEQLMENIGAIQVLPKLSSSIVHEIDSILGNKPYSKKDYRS

[7] = target: Voltage-gated potassium channel subunit beta-2 (Rattus norvegicus) (UniProt P62483); test: enhancers of rat Kvbeta2 NADPH turnover – biochemical, NADPH fluorescence, primary screen (AID 623;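 active = NADPH fluorescence slope more negative than the mean of all samples by about 3 SD, 99.7% confidence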;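 note: fluorescence intensity change per second fitted from 20 to 320 s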); details: Recombinant KvBeta, NADPH fluorescence decrease slope, 10 min; at 10 µM; stronger effect = lower value
[8] = target: Alpha-2C adrenergic receptor (Homo sapiens) (UniProt P18825); test: compounds altering alpha2C-coupled GIRK flux – cell-based, HEK293 alpha2C/GIRK1/2, thallium flux, primary screen (AID 624;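 active = fluorescence slope after compound addition differing from the mean of all screened samples at 99.7% confidence, in either direction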;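 note: slope of fluorescence ratio to pre-addition baseline per second over 15 to 24 s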); details: thallium flux BTC fluorescence, at 10 µM, actives lie on both sides
Alpha-2C adrenergic receptor (Homo sapiens), sequence (P18825 whole entry, looked up): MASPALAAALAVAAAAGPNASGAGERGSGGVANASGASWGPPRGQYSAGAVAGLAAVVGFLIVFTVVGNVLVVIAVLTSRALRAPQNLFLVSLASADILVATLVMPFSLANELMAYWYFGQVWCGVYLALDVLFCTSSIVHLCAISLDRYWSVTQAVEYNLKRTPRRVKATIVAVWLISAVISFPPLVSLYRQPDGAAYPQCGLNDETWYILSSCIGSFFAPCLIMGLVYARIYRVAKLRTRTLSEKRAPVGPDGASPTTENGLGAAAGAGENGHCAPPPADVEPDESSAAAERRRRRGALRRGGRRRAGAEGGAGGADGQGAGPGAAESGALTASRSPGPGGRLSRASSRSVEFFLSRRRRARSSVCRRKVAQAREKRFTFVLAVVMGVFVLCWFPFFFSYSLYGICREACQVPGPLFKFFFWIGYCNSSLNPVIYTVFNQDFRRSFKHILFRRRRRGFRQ

[9] = inhibitors of larval lipid processing in zebrafish, primary screen, whole organism, PED6 fluorescence, gall bladder and intestine (AID 686;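 active = a full or partial loss of lipid-probe fluorescence in the fish gall bladder, intestine or both, judged by eye; inactive = no fluorescence loss, or compound toxic to the fish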;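 note: larvae 5 to 7 days old with five fish per well; signal comes from phospholipase A2 cleavage of quenched PED6 carried via bile; overnight exposure to compound and PED6 before scoring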); details: Zebrafish larvae PED6 lipid processing, fluorescence scoring; screened at 20 µM (by protocol)
[10] = loss of swimming-algae plug formation – whole organism, Chlamydomonas reinhardtii, WT vs cilia-less mutant, absorbance, 96-well, primary screen (AID 463189;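 active = inhibition at or above 50% relative to wild type and mutant plate controls; inactive = inhibition below 50%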;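 note: 0% = wild type cc124 cells in DMSO and 100% = ciliumless bld1 mutant cells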); details: Chlamydomonas reinhardtii gravitaxis, OD600 absorbance, 2 days; at 10 µM; stronger effect = higher value
[11] = blockers of RIG-like receptor reporter activation – cell-based, Sendai virus stimulus, luciferase, 10K MLSCN set, TLR/RLR signaling modifier project, primary screen (AID 602276;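 active = inhibition at or above 50% at 10 µM; inactive = inhibition below 50%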;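 note: firefly luciferase from ISG56 promoter only with Renilla not read in this screen; 0% = Sendai virus plus DMSO and 100% = medium plus DMSO without virus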); details: HEK293 RL24 IRF3 luciferase reporter, at 10 µM, stronger effect = higher value
[12] = TLR3 IRF3 reporter activation blockers – cell-based, poly I:C stimulus, luciferase, 10K MLSCN set, primary screen (AID 602277;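 active = inhibition of the reporter signal at or above 50%; inactive = inhibition below 50%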); details: HEK293-TLR3 RL24 IRF3 luciferase reporter, at 10 µM, stronger effect = higher value
[13] = target: Muscarinic acetylcholine receptor M4 (Homo sapiens) (UniProt P08173); test: M4-linked GIRK flux change, two-sided – cell-based, HEK293 M4/GIRK, thallium flux, BTC-AM, M4 allosteric agonist project, primary screen (AID 625;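 active = fluorescence slope after compound addition differing from the mean of all tested samples at 99.7% confidence, mostly higher but some lower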;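 note: thallium influx through GIRK channels coupled to M4 in HEK293 cells with BTC-AM dye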); details: at 10 µM, actives lie on both sides
Muscarinic acetylcholine receptor M4 (Homo sapiens), sequence (P08173 whole entry, looked up): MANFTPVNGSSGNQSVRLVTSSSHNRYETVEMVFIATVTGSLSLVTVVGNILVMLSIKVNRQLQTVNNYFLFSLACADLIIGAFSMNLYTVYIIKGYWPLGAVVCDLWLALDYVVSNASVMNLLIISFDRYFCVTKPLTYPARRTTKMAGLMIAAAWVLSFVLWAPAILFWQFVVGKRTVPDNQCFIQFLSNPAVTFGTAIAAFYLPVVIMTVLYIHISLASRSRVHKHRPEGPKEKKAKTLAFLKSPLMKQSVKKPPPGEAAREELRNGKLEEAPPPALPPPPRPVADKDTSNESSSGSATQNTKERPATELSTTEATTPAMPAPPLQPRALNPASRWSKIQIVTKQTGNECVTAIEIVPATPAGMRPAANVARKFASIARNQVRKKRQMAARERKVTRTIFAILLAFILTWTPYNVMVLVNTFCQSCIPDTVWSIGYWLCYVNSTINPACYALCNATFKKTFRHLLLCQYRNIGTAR

[14] = measured here: cell density z-score
[15] = measured here: nuclear c-Myc green intensity z-score
[16] = measured here: nuclear pErk red intensity z-score, stronger effect = higher value

SMILES	cell count [1]	inhibition [1]	inhibition of aggregation [2]	nuclei count [2]	inhibition [3]	nuclei count [3]	z-score [4, 14]	z-score [4, 15]	z-score [4, 16]	inhibition [5]	fluorescence slope [6]	NADPH fluorescence slope [7]	slope [8]	outcome [9]	inhibition [10]	inhibition [11]	inhibition [12]	fluorescence slope [13]
O=C1N[C@@H](Cc2cnc[nH]2)C(=O)N2CCC[C@@H]12	563	-1.5% (inactive)	17.2% (inactive)	95.1%	-32% (inactive)	119%	-1.25	0.0399	-0.395	-0.493% (inactive)	-0.516 (inactive)	-4.6e-05 (inactive)	0.0041 (inactive)	inactive	10.3% (inactive)	16.7% (inactive)	33.3% (inactive)	–
COc1ccc(C2CC(=O)C(C=NCCN3CCOCC3)=C(O)C2)cc1 (configuration not stated)	379	-8.5% (inactive)	0.1% (inactive)	106%	-118% (inactive)	138%	0.329	0.663	-0.587	-5.62% (inactive)	-0.354 (inactive)	9.4e-06 (inactive)	0.00492 (inactive)	inactive	7.09% (inactive)	14.9% (inactive)	20.5% (inactive)	–
CSC1=C(C#N)C(C)CC(=O)N1 (configuration not stated)	552	-5.8% (inactive)	-2% (inactive)	112%	1.9% (inactive)	108%	-0.957	-0.437	0.604	-5.89% (inactive)	-0.51 (inactive)	-6.2e-05 (inactive)	0.00463 (inactive)	inactive	19.4% (inactive)	13.8% (inactive)	12.5% (inactive)	–
CCN(CC)c1ccc(-c2nn3c(-c4cccnc4)nnc3s2)cc1	508	-7.3% (inactive)	-31.1% (inactive)	10%	-247% (inactive)	120%	0.463	-0.276	0.497	-6.06% (inactive)	-0.39 (inactive)	-8.4e-05 (inactive)	0.00633 (inactive)	inactive	128% (active)	49.1% (inactive)	7.63% (inactive)	–
CCOC(=O)C1CCN(c2nc3ccccc3nc2C(C#N)C(=O)OC(C)C)CC1 (configuration not stated)	520	-11.5% (inactive)	-208% (inactive)	104%	-90.1% (inactive)	128%	-0.0557	0.253	-0.0521	-4.27% (inactive)	-0.341 (inactive)	-2.3e-08 (inactive)	0.00139 (inactive)	inactive	9.67% (inactive)	-15.8% (inactive)	-37.7% (inactive)	–
OCC(O)CN1CCN(c2ccccc2)CC1 (configuration not stated)	605	-6.5% (inactive)	-0.5% (inactive)	108%	-69.1% (inactive)	122%	0.00928	0.0558	-0.225	25.1% (inactive)	-0.455 (inactive)	-1.7e-06 (inactive)	0.00502 (inactive)	inactive	19.7% (inactive)	17.9% (inactive)	40.8% (inactive)	–
CCCC(=O)N(Cc1cc2ccccc2[nH]c1=O)c1ccccc1OC	429	-16.8% (inactive)	-1.6% (inactive)	94.8%	-133% (inactive)	166%	1.04	-0.344	-0.503	17.7% (inactive)	-0.364 (inactive)	-8.5e-06 (inactive)	0.00461 (inactive)	inactive	27.4% (inactive)	12% (inactive)	14.8% (inactive)	–
Cc1nc2ccccc2cc1O	395	-0.5% (inactive)	21.5% (inactive)	80.3%	-67% (inactive)	103%	-0.53	-0.624	1.27	1.42% (inactive)	-0.392 (inactive)	-3.6e-05 (inactive)	–	inactive	53.3% (active)	17.5% (inactive)	27.8% (inactive)	0.00432 (inactive)
C/C(=C\C(=O)O)CC(=O)O	333	-2.6% (inactive)	25.8% (inactive)	93.1%	-133% (inactive)	117%	0.304	-0.204	-2.54	19.4% (inactive)	-0.486 (inactive)	-0.000131 (inactive)	–	inactive	-0.382% (inactive)	2.17% (inactive)	13.5% (inactive)	0.00465 (inactive)
CCOC(=O)c1ccc(N=Cc2nc(-c3ccccc3)oc2OC(C)=O)cc1	794	-6.6% (inactive)	-2.7% (inactive)	98.2%	-0.4% (inactive)	120%	0.0584	0.0892	-0.36	11.3% (inactive)	-0.395 (inactive)	-5.5e-05 (inactive)	–	inactive; toxic	23.8% (inactive)	4.63% (inactive)	11.1% (inactive)	0.00761 (inactive)
Cc1c(NC(=O)c2ccc(=O)oc2)c(=O)n(-c2ccccc2)n1C	553	-12.6% (inactive)	1.2% (inactive)	78.4%	-22.2% (inactive)	119%	-1.01	0.226	0.431	3.42% (inactive)	-0.249 (inactive)	-7.6e-06 (inactive)	–	inactive	23.3% (inactive)	22.3% (inactive)	24.4% (inactive)	0.00562 (inactive)
Nn1c(SCC(=O)Nc2ccc3c(c2)OCCO3)nnc1C(F)(F)F	598	0% (inactive)	-32.9% (inactive)	105%	-26.1% (inactive)	110%	0.295	-0.513	-1.34	10.9% (inactive)	-0.426 (inactive)	-5.4e-05 (inactive)	–	inactive	11.3% (inactive)	12.4% (inactive)	21.3% (inactive)	0.00501 (inactive)
COc1cccc(N2C(=O)C(O)=C(C(C)=O)C2c2ccc(OC)c(OC)c2)c1 (configuration not stated)	652	-3.8% (inactive)	14% (inactive)	104%	34% (inactive)	106%	-1.18	-0.212	0.653	2.46% (inactive)	-0.453 (inactive)	-6.1e-06 (inactive)	–	inactive	-2.64% (inactive)	5.42% (inactive)	-0.11% (inactive)	0.00642 (inactive)
COc1ccc2c(c1)[nH]c1c(=O)n(CC3CCCO3)cnc12 (configuration not stated)	702	-0.4% (inactive)	5.9% (inactive)	73.4%	-39.2% (inactive)	133%	1.51	-0.546	-1.36	-2.91% (inactive)	-0.423 (inactive)	-4.3e-05 (inactive)	–	inactive	0.053% (inactive)	-17.6% (inactive)	-27.5% (inactive)	0.00561 (inactive)
CC1(C)CNC(=O)c2sc(N3CCOCC3)nc2C1	330	-0.5% (inactive)	-17.3% (inactive)	76.6%	-112% (inactive)	119%	-0.682	0.266	1.71	-0.159% (inactive)	-0.39 (inactive)	-4.4e-05 (inactive)	–	inactive	0.902% (inactive)	17.2% (inactive)	15.4% (inactive)	0.00631 (inactive)
COc1ccc2c(c1)C1(C)CC(C)(C)N2C(=O)N1c1ccccc1 (configuration not stated)	585	-8.2% (inactive)	-18.9% (inactive)	111%	-32.4% (inactive)	110%	0.165	-1.42	-0.582	-3.95% (inactive)	-0.461 (inactive)	-4.8e-05 (inactive)	–	inactive	4.76% (inactive)	12% (inactive)	23.1% (inactive)	0.0047 (inactive)
c1ccc(CN2CCN(c3ncnc4c3[nH]c3ccccc34)CC2)cc1	599	-13.1% (inactive)	10.3% (inactive)	94.4%	-47.4% (inactive)	137%	0.378	-1.18	-0.208	13.4% (inactive)	-0.381 (inactive)	-2.8e-05 (inactive)	–	active; weak signal in intestine only	21.2% (inactive)	1.57% (inactive)	-46.7% (inactive)	0.00594 (inactive)
COC(=O)c1cc(=O)n2c(-c3ccc(OC)cc3)csc2n1	468	-6.9% (inactive)	8.7% (inactive)	104%	-46.8% (inactive)	133%	-0.555	0.15	-1.12	1.98% (inactive)	-0.383 (inactive)	-3.1e-05 (inactive)	–	inactive	-2.61% (inactive)	18.2% (inactive)	19.9% (inactive)	0.00743 (inactive)
O=S(=O)(c1ccc2ccccc2c1)N(CC(O)CN1CCOCC1)c1ccccc1 (configuration not stated)	576	-8.7% (inactive)	-10.4% (inactive)	113%	-7.5% (inactive)	105%	0.984	1.41	-0.234	1.42% (inactive)	-0.344 (inactive)	-3.3e-05 (inactive)	–	inactive	143% (active)	20.7% (inactive)	14.9% (inactive)	0.00503 (inactive)
CCc1nc2sc3c(c2c(=O)o1)CCCC3	736	-8.2% (inactive)	-11.4% (inactive)	104%	-32.9% (inactive)	130%	-0.371	-1.28	1.35	-2.07% (inactive)	-0.413 (inactive)	-5.4e-05 (inactive)	–	inactive	8.78% (inactive)	23% (inactive)	35.5% (inactive)	0.00552 (inactive)
COc1ccc(C2(CN(C(C)=O)C(C)=O)CCCC2)cc1OC	676	-6.2% (inactive)	6.8% (inactive)	109%	-28.3% (inactive)	139%	-0.215	1.01	-1.44	1.98% (inactive)	-0.504 (inactive)	-6.2e-05 (inactive)	–	inactive	-15.3% (inactive)	1.22% (inactive)	7.89% (inactive)	0.00396 (inactive)
